Data taken from the supplement of paper PMC11417369.
± gives the standard deviation of the averaged measurements. In all, about 25,000 sequences were measured (“ln(normalized median fluorescence intensity)”: median about 10, highest 2% from about 12 on). The entries come from a sample that favours the highest values as a whole.

Each sequence was assayed on PfAP2-G AP2 domain (GST-tagged) (assay: gcPBM binding intensity (ln(normalized median fluorescence intensity)); higher = stronger DNA binding).
Summary of the method: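 Each value is the highest Masliner-normalised natural-log median intensity across replicate spots of either orientation of a probe. The probes were primer-extended double-stranded 36-bp intergenic genomic sequences on an Agilent 4 × 180k array, alongside negative controls, exposed for 1 h to GST-tagged P. falciparum DNA-binding domains expressed in E. coli. Bound protein was picked up with Alexa488 anti-GST antibody and scanned at 488 nm.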

Q: With “AATTAAAATAGTAATACACACTTCATAGGAAATGAT [CACACA_site5045]” as the sequence, how does the “gcPBM binding intensity (ln)” value read?
A: 9.83 ± 0.014

Q: For “AAAAAAAAATTGTGTACACATAATTATATCATATGT [CACACA_site4500]”, which “gcPBM binding intensity (ln)” value is on record?
A: 11.7 ± 0.89

Q: With “AAGGAAATATAATATACACACATAAGTGTACTTATA [CACACA_site4030]” as the sequence, how does the “gcPBM binding intensity (ln)” value read?
A: 11.6 ± 1.1

Q: How did the “gcPBM binding intensity (ln)” value turn out when “TTTCATAACAAAAAAGTGCAAAATAGCACGAACATT [GTGCAC_site9703]” was run?
A: 10.3 ± 0.16

Q: “TTATAAAAATACAGTTAACACACATGTGTATATATA [CACACA_site9257]” was tested. Which “gcPBM binding intensity (ln)” value did it give?
A: 10.4 ± 0.25

Q: With “ACGTAATAAAATAGTTGTACAACTTTTTATAATATA [XGTACX_site4393]” as the sequence, how does the “gcPBM binding intensity (ln)” value read?
A: 11.8 ± 1.1

Q: “TATATATATATATATGTACACACATATATACCTTTC [CACACA_site8854]” was tested. Which “gcPBM binding intensity (ln)” value did it give?
A: 11.3 ± 0.71

Q: With “TATTTTTCCATTGGGGGTACATGTGTTATATTTATT [XGTACX_site5914]” as the sequence, how does the “gcPBM binding intensity (ln)” value read?
A: 11.7 ± 0.88

Q: Which “gcPBM binding intensity (ln)” value does the source give for “TGGTCTTTTAAACAAAAATATAAATTTTTAAATATG [CACACA_negctrl_site392]” here?
A: 9.94 ± 0.23

Q: Which “gcPBM binding intensity (ln)” value does the source give for “ATATTTTTTTTTTCGTGTACGCATAAATATATCTAA [XGTACX_site3360]” here?
A: 11.6 ± 0.95

Q: “AAAAAAAAAAAGTACACACATACATATAAATATATA [CACACA_site1809]” was tested. Which “gcPBM binding intensity (ln)” value did it give?
A: 11.6 ± 0.95

Q: Which “gcPBM binding intensity (ln)” value does the source give for “AAACGATTACTGTGTACACACATAGTTATAAACATA [CACACA_site5195]” here?
A: 11.5 ± 0.72

Q: With “TTTTTTTTATTAAAAAGTACTAAACAAATTATATAT [XGTACX_site121]” as the sequence, how does the “gcPBM binding intensity (ln)” value read?
A: 11.1 ± 0.73

Q: Which “gcPBM binding intensity (ln)” value does the source give for “ATATTAATATATGTGGCACACATGTGGAGTCCTATT [CACACA_site213]” here?
A: 10.7 ± 0.43

Q: For “ATGTTATATATGTATTGTACGTATTTTGTATATTAT [XGTACX_site6607]”, which “gcPBM binding intensity (ln)” value is on record?
A: 11.6 ± 1.1

Q: With “TAGTTAATATGAAAAAGTACACGTTTCAGTGAAAGT [XGTACX_site7402]” as the sequence, how does the “gcPBM binding intensity (ln)” value read?
A: 11.7 ± 1

Q: For “TATATATATATTATATGTACACATTTGTGAATTATT [XGTACX_site5848]”, which “gcPBM binding intensity (ln)” value is on record?
A: 11.5 ± 0.85

Q: Which “gcPBM binding intensity (ln)” value does the source give for “TAAGTTATATGTACTACACACGTACACAAAATAAGA [CACACA_site9237]” here?
A: 11.8 ± 1

Q: For “TTATTATAAATGTTTTGTACGTACATCCGAAAATAA [XGTACX_site2175]”, which “gcPBM binding intensity (ln)” value is on record?
A: 11.7 ± 1.2

Q: Which “gcPBM binding intensity (ln)” value does the source give for “ATACGAAAAAAAAAAAGTACACAAAAATATCTACAT [XGTACX_site2051]” here?
A: 11.7 ± 1.1

Q: Which “gcPBM binding intensity (ln)” value does the source give for “TTTATATGTATTAAGTGTACACATATAATGTATTTT [XGTACX_site16]” here?
A: 11.5 ± 0.83

Q: Which “gcPBM binding intensity (ln)” value does the source give for “TAAAAAAAAACATATACACACAAAAACGTACACATA [CACACA_site1354]” here?
A: 11.8 ± 1.1

Q: Which “gcPBM binding intensity (ln)” value does the source give for “AGTTTCCATATGAGGTGTACATATATAATTTATTAT [XGTACX_site2369]” here?
A: 11.6 ± 0.71

Q: For “TATGTATATATATAAAGTACGCAAATTTATAATAAG [XGTACX_site8744]”, which “gcPBM binding intensity (ln)” value is on record?
A: 11.5 ± 0.98

Q: Which “gcPBM binding intensity (ln)” value does the source give for “TGTAATATGAAATGTGTACACACGCACCCACAAAAA [CACACA_site8948]” here?
A: 11.6 ± 1

Q: With “AAAAATAAATATATATGTACACATATGTATACAATA [XGTACX_site4692]” as the sequence, how does the “gcPBM binding intensity (ln)” value read?
A: 11.6 ± 0.97

Q: Which “gcPBM binding intensity (ln)” value does the source give for “TTTTGTTTTGTTTTGTTTTGTTTTGTTTTATTTTAT [GTGCAC_negctrl_site383]” here?
A: 9.86 ± 0.27

Q: How did the “gcPBM binding intensity (ln)” value turn out when “CCTTTATAAAAAAGTAGTACACAATGAATTTATAAT [XGTACX_site5523]” was run?
A: 11.8 ± 1

Q: How did the “gcPBM binding intensity (ln)” value turn out when “TAATTATTTTTATATTGTACAATATGTAAATATATA [XGTACX_site592]” was run?
A: 10.8 ± 0.58

Q: For “TTCCTTTGTCCTAACTGTACTCAAATTTATTAGTGG [XGTACX_site226]”, which “gcPBM binding intensity (ln)” value is on record?
A: 11.8 ± 0.75

Q: Which “gcPBM binding intensity (ln)” value does the source give for “GCCATAAAGATATATACACACATAAAAAAAAGTTAT [CACACA_site6674]” here?
A: 10.1 ± 0.16

Q: For “TGTATATACATAAAGTGTACGTATATTTATATATAT [XGTACX_site4320]”, which “gcPBM binding intensity (ln)” value is on record?
A: 11.6 ± 0.98

Q: “TTTGCTTCCAAAAGTCGTACAAAAAATATTAAATAT [XGTACX_site4171]” was tested. Which “gcPBM binding intensity (ln)” value did it give?
A: 11.6 ± 0.9

Q: Which “gcPBM binding intensity (ln)” value does the source give for “TTTTTTAACCTTTTATGTACACAATATTTAACATTT [XGTACX_site1170]” here?
A: 11.6 ± 0.95

Q: Which “gcPBM binding intensity (ln)” value does the source give for “ATAATTAAATAAAAAAGTACACATACATCATAATGC [XGTACX_site7656]” here?
A: 11.5 ± 0.87

Q: Which “gcPBM binding intensity (ln)” value does the source give for “AATAAACATATATGTACACACATATACATATATATA [CACACA_site2848]” here?
A: 11.4 ± 1.2

Q: “TTTTAAAGAAAAAAATGTACAAAATTTTTATTTTAA [XGTACX_site1496]” was tested. Which “gcPBM binding intensity (ln)” value did it give?
A: 10.6 ± 0.35

Q: How did the “gcPBM binding intensity (ln)” value turn out when “ATTTTTTTTGCTAAGTGTACACAAATGTTTATTAAT [XGTACX_site7440]” was run?
A: 11.7 ± 0.81

Q: With “GAAAAAGACAAAAGGTGTACAATATGAAATATATAT [XGTACX_site373]” as the sequence, how does the “gcPBM binding intensity (ln)” value read?
A: 11.5 ± 0.86

Q: “TCGAACGTATCATGTGTACACACAAATTGTTTTTTT [CACACA_site8623]” was tested. Which “gcPBM binding intensity (ln)” value did it give?
A: 11.6 ± 0.86

Q: With “ACATATTAATTATAAAGTACATATATATATATATAT [XGTACX_site4540]” as the sequence, how does the “gcPBM binding intensity (ln)” value read?
A: 11.3 ± 0.79

Q: Which “gcPBM binding intensity (ln)” value does the source give for “TGTAAGTATTCTTGAGGTACACATATAAATATAGTA [XGTACX_site3207]” here?
A: 11.4 ± 0.79

Q: “AAAAAAAAAAAAAGGTGTACAAGTATAATTACATAA [XGTACX_site534]” was tested. Which “gcPBM binding intensity (ln)” value did it give?
A: 11.5 ± 0.95

Q: How did the “gcPBM binding intensity (ln)” value turn out when “TTTATTTTTCATTGGGGTACACAAGTTTATTTTATT [XGTACX_site4263]” was run?
A: 11.7 ± 0.96

Q: How did the “gcPBM binding intensity (ln)” value turn out when “TTACTTAAGAAACACACACACAAAAAAAAAAAAAAA [CACACA_site946]” was run?
A: 9.91 ± 0.54
